# In PubChem BioAssay (NCI):
# About 83,000 compounds went through this panel and 20% of them were active in at least one assay; those are over-represented in the sample as a whole.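 Interpretation: 100, growth as untreated; towards 0, rising growth inhibition; 0, no net growth; 0 to -100, cell death. Compounds scoring below 10 were considered active.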 Values without a mark were called inactive. Active and inactive are the calls of the source.
# Tested on: HL-60(TB) leukemia
# Test: NCI-60 one-dose screen, 48 h (100 = growth as untreated, 0 = no growth, -100 = all killed)
# Details: 10 µM unless noted
row,SMILES,growth
1,O=S(=O)(O)CC(O)CN1CCN(CCO)CC1 (stereo not given),96%
2,CCN(CC)c1ccc(N2C(=O)/C(=C/c3cccs3)SC2=S)cc1,92.6%
3,O=C1C=C(c2ccccc2)C(O)(c2ccccc2)C1 (stereo not given),85.2%
4,COc1cc2c(cc1OC)-c1ccc3cc4c(cc3c1N(CCCN1CCCCC1)C2)OCO4,37.1%
5,Clc1ccc2c(NCCCNC3CCCCC3)ccnc2c1,96.1%
6,Cc1ccc(NC(=O)Nc2c(Cl)cccc2Cl)cn1,71.3%
7,O=C1c2ccccc2-c2nccc3cc(Cl)nc1c23,1.84% (active)
8,CCCc1n(Cc2ccc3ccccc3n2)cc[n+]1Cc1ccc2ccccc2n1,-31.2% (active)
9,NC(CC(=O)O)C(=O)OCc1ccccc1 (stereo not given),101%
10,COc1cc2c(cc1OC)C(=O)/C(=C/c1cccc(OCC(=O)c3ccccc3)c1)C2,89.8%
11,O=C1Nc2cc(-c3cccc(O)c3)ccc2/C1=C/c1ccc[nH]1,6.76% (active)
12,Cc1ccc(C(=O)N/N=C/c2ccc3c(c2)OCO3)cc1,90.4%
13,CC(=O)N(Cc1ccccc1)c1nc2ccc(O)c(CN(C)C)c2s1,105%
14,FC(F)(F)c1[nH]ncc1-c1nc2c(N3CCCCC3)cc3[nH]ncc3c2c2c1CCCC2,-1.46% (active)
15,CN1CC(c2ccccc2)C(C(=O)c2ccc(Br)cc2)C12C(=O)Nc1ccccc12 (stereo not given),99.8%
16,O=C(Cc1ccccc1)Nc1cccc(N=Cc2ccccc2O)c1,100%
17,CCN1C(=O)N(CC)C2C1NN=c1s/c(=C3\C(=O)N(CC(C)(C)C)c4ccccc43)c(=O)n12 (stereo not given),-26.1% (active)
18,O=C(Nc1ccc(Br)cc1)c1ccc(Cl)c(Cl)c1,19.4%
19,CCCCc1ccc(NC(=O)N(CCCl)N=O)cc1,98.8%
20,CCOC(=O)c1ccc(N=Cc2sc(=O)[nH]c2O)cc1,101%

row,SMILES,growth
1,Clc1ccc(/C=N/Nc2nc3ccccc3s2)c(Cl)c1,98.5%
2,Cn1c(/C=C(\C#N)c2cccc(C(F)(F)F)c2)nc2c(N3CCOCC3)nc(Cl)nc21,-25.2% (active)
3,COc1ccc(-c2nn(-c3ccccc3)cc2/C=C2\SC(=S)N(CCc3ccc(O)cc3)C2=O)cc1,84%
4,O=[N+]([O-])c1cc(Cl)cc(Cl)c1O,99.5%
5,Cc1c2cccnc2c(C)c2c1c1cc(CO)ccc1n2C,31%
6,COc1ccc2c(c1)/C(=C/c1cc(OC)c(OC)c(OC)c1)C(=O)N2C,3.32% (active)
7,Sc1ccc(Nc2c3ccccc3nc3ccccc23)cc1,31.7%
8,CC(=O)[C@H]1CC[C@]2(C)[C@@H]1CC[C@@H]1[C@@]3(C)C/C(=C/c4cccnc4)C(=O)C(C)(C)[C@@H]3CC[C@]12C,8.47% (active)
9,CN(C)CCCN(c1nc(C(Cl)(Cl)Cl)ns1)c1nc(C(Cl)(Cl)Cl)ns1,24.4%
10,Cc1ccc(-c2cc3nc(-c4ccccc4)nc(C(Cl)Cl)n3n2)cc1,12.6%
11,O=C(N/N=C\c1ccc(Cl)cc1Cl)c1ccncc1,87.6%
12,CC(=O)OC[C@H](O)[C@@]1(O)CC[C@H]2[C@@H]3CCC4=CC(=O)CC[C@]4(C)[C@H]3[C@@H](O)C[C@@]21C,101%
13,C=C(CC(=O)OC)C(C)=O,95.8%
14,Cc1nnc(Nc2ccc(NC(=O)Nc3ccc(Cl)cc3)cc2)c2ccccc12,-34.8% (active)
15,COc1cc2c(c(OC)c1O)C(=O)C(OC)C(c1ccc(O)c(O)c1)O2 (stereo not given),-28.6% (active)
16,COc1cccc(N2CCN(c3cccc(C)n3)CC2)c1,100%
17,CN1CCN(CC(=O)Nc2ccc3ncnc(Nc4ccc(Oc5cccc(C(F)(F)F)c5)c(Cl)c4)c3c2)CC1,-35.7% (active)
18,O=C(CI)Nc1ccc(O)c2ccccc12,-11.9% (active)
19,CN(C)CCC=C1c2ccccc2C(C)(C)c2ccccc21,85.5%
20,Cn1ccc2c1CC1CN(Cc3ccco3)C(=O)C1C2C(=O)O (stereo not given),98.8%
